“And” between values parts separate entries of the source, which are not always exact repeats. Equal values may be shown once.

The first assay has as its system Plasmodium falciparum. The assay is described as follows: GSK_TCMDC: Inhibition of Plasmodium falciparum 3D7 in whole red blood cells, using parasite LDH activity as an index of growth. Test compounds present at 2uM. It is filed as functional.
As to `COCCNCc1ccc(-c2ccc(CN(C(=O)NC3CCCCC3)C3CCN(Cc4ccccc4)CC3)cc2)cc1.O=C(O)C(F)(F)F`, the Inhibition worked out at 94%.

As to `CC[C@H]1CN2CC[C@@H]1C[C@H]2[C@H](O)c1cc(N2CCC(O)CC2)nc2ccc(OC)cc12`, the Inhibition is reported as 99%.

The compound `CC(C)CNCc1cccc(-c2cccc(CN(C(=O)c3cccs3)C3CCN(Cc4ccccc4)CC3)c2)c1.O=C(O)C(F)(F)F` had an Inhibition of 90%.

`CNCC(O)c1cc(Cl)c(Cl)cc1C.Cl` (stereo unspecified) returned an Inhibition of 98%.

`O=C(Nc1ccccc1Cl)NC1CCC(CN2CCC(c3c[nH]c4ccccc34)CC2)CC1` (stereo unspecified): the Inhibition was 100% and 98%.

Regarding `CC1(CCCCN2CC=C(c3c[nH]c4ccccc34)CC2)C(=O)Nc2ccccc21` (stereo unspecified), the Inhibition is 94%.

As to `CC(=O)Nc1ccc(CN2CCC(N(C)c3cc(NC(=O)c4cccc(F)c4)ccn3)CC2)cc1.O=C(O)C(F)(F)F`, the Inhibition came out at 85%.

`O=C(COc1ccc(Cl)cc1)N1CCC(CN2CCC(c3c[nH]c4ccccc34)CC2)CC1` yielded an Inhibition of 89%.

The compound `CCCCCc1cc(O)c2c(c1)OC(C)(C)CC2C1=CCN(Cc2ccccc2)CC1` (stereo unspecified) registered an Inhibition of 99%.

Take `CCOC(=O)c1c(CN2CCN(C)CC2)n(Cc2ccccc2)c2cc(Br)c(O)cc12`: the Inhibition was 100%.

`O=C(/C=C/c1cccc2ccccc12)NC1CCC(CN2CCC(c3c[nH]c4ccccc34)CC2)CC1` (stereo unspecified) returned an Inhibition of 100%.

`COc1cccc(C2(C)CCN(CCCCNC(=O)c3ccc(NC(=O)c4ccc(Cl)cc4)cc3)CC2)c1.Cl` yielded an Inhibition of 97%.

Turning to `Cc1cc(N)nc2ccc(CNCCc3ccccc3Br)cc12.Cl`, the Inhibition was 100%.

As to `COc1cc(/C=C/C(=O)NC2CCC(CN3CCC(c4c[nH]c5ccccc45)CC3)CC2)ccc1O` (stereo unspecified), the Inhibition was 98% and 99%.

The compound `Br.COC(=O)C(C)(C)c1ccc(CC(C)NCC(O)c2cccc(C(F)(F)F)c2)cc1` (stereo unspecified) showed an Inhibition of 99%.

`N#Cc1ccc(N(CC(=O)NCCc2ccccc2)CC2CC2)c2ccccc12.O=C(O)C(F)(F)F`: the Inhibition is given as 99%.

`Cc1[nH]c2ccc(NS(C)(=O)=O)cc2c1C1CCN(CC2CCN(C(=O)/C=C/c3ccc(Cl)c(Cl)c3)CC2)CC1` displayed an Inhibition of 99%.

`CC(=O)C1(c2ccccc2)CCN(CCC2(c3ccc(Cl)c(Cl)c3)CN(C(=O)C3CCCC3)CCO2)CC1` (stereo unspecified) gave an Inhibition of 88%.

Regarding `CC(=O)Nc1ccc(CN2CCC(N(C)c3ccc(NC(=O)c4cccc(C)c4)cc3)CC2)cc1.O=C(O)C(F)(F)F`, the Inhibition came to 91%.

With `O=C(/C=C/c1ccc(Cl)c(Cl)c1)NCc1ccc(CN2CCC(c3c[nH]c4ccccc34)CC2)cc1`, the Inhibition turned out to be 100%.

`O=C1NCN(c2ccc(O)cc2)C12CCN(CCCC(c1ccc(F)cc1)c1ccc(F)cc1)CC2` came in with an Inhibition of 94%.

In turn, `Fc1ccc(N(c2nc(-c3cc(F)cc(C(F)(F)F)c3)cs2)C2CCNCC2)cc1.O=C(O)C(F)(F)F` yielded an Inhibition of 95%.

`O=C(NC1CCC(N2CCC3(CC2)C(=O)NCN3c2ccccc2)CC1)c1cc2ccccc2[nH]1` (stereo unspecified) gave an Inhibition of 98%.

Take `CC(C)/C(=C(/F)CN1C(=O)C(NC(=O)c2cc3ccccc3[nH]2)C(=O)N(c2ccccc2)c2ccccc21)c1ccccc1` (stereo unspecified): the Inhibition turned out to be 98%.

Turning to `O=S(=O)(NC1CCC(CN2CCC(c3c[nH]c4ccccc34)CC2)CC1)c1ccc(Cl)c(Cl)c1` (stereo unspecified), the Inhibition was determined as 97%.

In the case of `CCCCCCCn1c(=O)c(C(=O)Nc2c(C)cccc2C)c(O)c2ccccc21`, the Inhibition turned out to be 90%.

As for `Cc1cc(N(C)C2CCN(C)CC2)nc(Nc2ccc(Cl)cc2)n1`, the Inhibition is reported as 98%.

In turn, `COc1cc(C=CC(=O)N2CCC(CN3CCC(c4c[nH]c5ccccc45)CC3)CC2)ccc1O` registered an Inhibition of 82%.

The compound `COc1ccc(CC(C)NCC(O)c2cccc(Br)c2)cc1` (stereo unspecified) came in with an Inhibition of 99%.

`CC[C@H]1CN2CC[C@H]1C[C@H]2[C@H](O)c1cc(-c2ccc3ccccc3c2)nc2ccc(OC)cc12.Cl`: the Inhibition was determined as 99%.

Take `O=C(/C=C/c1ccc(Cl)c(Cl)c1)Nc1cccc(CN2CCC(c3c[nH]c4ccc(O)cc34)CC2)c1`: the Inhibition was 100%.

Regarding `CN1C(=O)[C@H](NC(=O)[C@@H](Cc2ccccc2)NC(=S)Nc2ccccc2)N=C(c2ccccc2)c2ccccc21`, the Inhibition amounted to 86%.

`CCCCc1ccc2[nH]cc(C3=CCN(C)CC3)c2c1Br`: the Inhibition was found to be 94%.

As for `Br.CC[C@H]1CN2CC[C@H]1C[C@H]2[C@H](O)c1ccnc2ccc(C#N)cc12`, the Inhibition is listed as 100%.

The compound `CCC1(C)CC(CCNCc2ccccc2O)(c2ccc(F)cc2)CCO1` (stereo unspecified) showed an Inhibition of 98%.

Consider `COc1ccccc1CNCC(O)c1cc(C(F)(F)F)ccc1C(F)(F)F` (stereo unspecified), for which the Inhibition is 100%.

For `CC[C@H]1CN2CC[C@@H]1C[C@H]2[C@H](O)c1cc(-c2cccnc2)nc2ccc(OC)cc12.Cl`, the Inhibition came to 99%.

For the compound `Oc1ccc(CN2CCN(CCOC(c3ccc(F)cc3)c3ccc(F)cc3)CC2)cc1Cl`, the Inhibition came to 96%.

The subject of a further assay is Plasmodium falciparum. The assay is described as follows: GSK_TCMDC: Inhibition of Plasmodium falciparum Dd2 in whole red blood cells, using parasite LDH activity as an index of growth. Test compounds present at 2uM. It is filed as functional.
In the case of `COCCNCc1ccc(-c2ccc(CN(C(=O)NC3CCCCC3)C3CCN(Cc4ccccc4)CC3)cc2)cc1.O=C(O)C(F)(F)F`, the Inhibition is 84%.

For the compound `CC[C@H]1CN2CC[C@@H]1C[C@H]2[C@H](O)c1cc(N2CCC(O)CC2)nc2ccc(OC)cc12`, the Inhibition was 92%.

In turn, `CC(C)CNCc1cccc(-c2cccc(CN(C(=O)c3cccs3)C3CCN(Cc4ccccc4)CC3)c2)c1.O=C(O)C(F)(F)F` returned an Inhibition of 36%.

Compound `CNCC(O)c1cc(Cl)c(Cl)cc1C.Cl` (stereo unspecified) came in with an Inhibition of 88%.

For the compound `O=C(Nc1ccccc1Cl)NC1CCC(CN2CCC(c3c[nH]c4ccccc34)CC2)CC1` (stereo unspecified), the Inhibition is 34% and 31%.

In the case of `CC1(CCCCN2CC=C(c3c[nH]c4ccccc34)CC2)C(=O)Nc2ccccc21` (stereo unspecified), the Inhibition was 90%.

The compound `CC(=O)Nc1ccc(CN2CCC(N(C)c3cc(NC(=O)c4cccc(F)c4)ccn3)CC2)cc1.O=C(O)C(F)(F)F` came in with an Inhibition of 0%.

Compound `O=C(COc1ccc(Cl)cc1)N1CCC(CN2CCC(c3c[nH]c4ccccc34)CC2)CC1` displayed an Inhibition of 13%.

For `CCCCCc1cc(O)c2c(c1)OC(C)(C)CC2C1=CCN(Cc2ccccc2)CC1` (stereo unspecified), the Inhibition is listed as 79%.

Compound `CCOC(=O)c1c(CN2CCN(C)CC2)n(Cc2ccccc2)c2cc(Br)c(O)cc12` came in with an Inhibition of 46%.

For the compound `O=C(/C=C/c1cccc2ccccc12)NC1CCC(CN2CCC(c3c[nH]c4ccccc34)CC2)CC1` (stereo unspecified), the Inhibition is 72% and 66%.

In the case of `COc1cccc(C2(C)CCN(CCCCNC(=O)c3ccc(NC(=O)c4ccc(Cl)cc4)cc3)CC2)c1.Cl`, the Inhibition stood at 72%.

`Cc1cc(N)nc2ccc(CNCCc3ccccc3Br)cc12.Cl` returned an Inhibition of 77%.

As to `COc1cc(/C=C/C(=O)NC2CCC(CN3CCC(c4c[nH]c5ccccc45)CC3)CC2)ccc1O` (stereo unspecified), the Inhibition is 45% and 44%.

`Br.COC(=O)C(C)(C)c1ccc(CC(C)NCC(O)c2cccc(C(F)(F)F)c2)cc1` (stereo unspecified) showed an Inhibition of 98%.

In turn, `N#Cc1ccc(N(CC(=O)NCCc2ccccc2)CC2CC2)c2ccccc12.O=C(O)C(F)(F)F` gave an Inhibition of 48%.

Compound `Cc1[nH]c2ccc(NS(C)(=O)=O)cc2c1C1CCN(CC2CCN(C(=O)/C=C/c3ccc(Cl)c(Cl)c3)CC2)CC1` returned an Inhibition of 83%.

`CC(=O)C1(c2ccccc2)CCN(CCC2(c3ccc(Cl)c(Cl)c3)CN(C(=O)C3CCCC3)CCO2)CC1` (stereo unspecified): the Inhibition turned out to be 70%.

Consider `CC(=O)Nc1ccc(CN2CCC(N(C)c3ccc(NC(=O)c4cccc(C)c4)cc3)CC2)cc1.O=C(O)C(F)(F)F`, for which the Inhibition is 50%.

The compound `O=C(/C=C/c1ccc(Cl)c(Cl)c1)NCc1ccc(CN2CCC(c3c[nH]c4ccccc34)CC2)cc1` registered an Inhibition of 86%.

Compound `O=C1NCN(c2ccc(O)cc2)C12CCN(CCCC(c1ccc(F)cc1)c1ccc(F)cc1)CC2` yielded an Inhibition of 34%.

Compound `Fc1ccc(N(c2nc(-c3cc(F)cc(C(F)(F)F)c3)cs2)C2CCNCC2)cc1.O=C(O)C(F)(F)F` showed an Inhibition of 10%.

In turn, `O=C(NC1CCC(N2CCC3(CC2)C(=O)NCN3c2ccccc2)CC1)c1cc2ccccc2[nH]1` (stereo unspecified) gave an Inhibition of 40%.

`CC(C)/C(=C(/F)CN1C(=O)C(NC(=O)c2cc3ccccc3[nH]2)C(=O)N(c2ccccc2)c2ccccc21)c1ccccc1` (stereo unspecified) returned an Inhibition of 82%.

For `O=S(=O)(NC1CCC(CN2CCC(c3c[nH]c4ccccc34)CC2)CC1)c1ccc(Cl)c(Cl)c1` (stereo unspecified), the Inhibition turned out to be 32%.

Compound `CCCCCCCn1c(=O)c(C(=O)Nc2c(C)cccc2C)c(O)c2ccccc21` returned an Inhibition of 42%.

In turn, `Cc1cc(N(C)C2CCN(C)CC2)nc(Nc2ccc(Cl)cc2)n1` returned an Inhibition of 90%.

For the compound `COc1cc(C=CC(=O)N2CCC(CN3CCC(c4c[nH]c5ccccc45)CC3)CC2)ccc1O`, the Inhibition is reported as 25%.

`COc1ccc(CC(C)NCC(O)c2cccc(Br)c2)cc1` (stereo unspecified): the Inhibition amounted to 93%.

In turn, `CC[C@H]1CN2CC[C@H]1C[C@H]2[C@H](O)c1cc(-c2ccc3ccccc3c2)nc2ccc(OC)cc12.Cl` gave an Inhibition of 99%.

`O=C(/C=C/c1ccc(Cl)c(Cl)c1)Nc1cccc(CN2CCC(c3c[nH]c4ccc(O)cc34)CC2)c1` came in with an Inhibition of 90%.

As to `CN1C(=O)[C@H](NC(=O)[C@@H](Cc2ccccc2)NC(=S)Nc2ccccc2)N=C(c2ccccc2)c2ccccc21`, the Inhibition came to 23%.

Compound `CCCCc1ccc2[nH]cc(C3=CCN(C)CC3)c2c1Br` had an Inhibition of 94%.

As to `Br.CC[C@H]1CN2CC[C@H]1C[C@H]2[C@H](O)c1ccnc2ccc(C#N)cc12`, the Inhibition was 55%.

In turn, `CCC1(C)CC(CCNCc2ccccc2O)(c2ccc(F)cc2)CCO1` (stereo unspecified) gave an Inhibition of 32%.

In the case of `COc1ccccc1CNCC(O)c1cc(C(F)(F)F)ccc1C(F)(F)F` (stereo unspecified), the Inhibition amounted to 95%.

The compound `CC[C@H]1CN2CC[C@@H]1C[C@H]2[C@H](O)c1cc(-c2cccnc2)nc2ccc(OC)cc12.Cl` returned an Inhibition of 99%.

Turning to `Oc1ccc(CN2CCN(CCOC(c3ccc(F)cc3)c3ccc(F)cc3)CC2)cc1Cl`, the Inhibition is 87%.

(Values after ChEMBL document CHEMBL1157539, “Thousands of chemical starting points for antimalarial lead identification” (Nature, 2010).)
